± gives the standard deviation of the averaged measurements.
Assays:
[1] = test system: Renilla luciferase (RLuc); assay: residual bioluminescent signal relative to negative (DMSO) control; higher = less interference (more residual luciferase signal)
In short: (§1)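 Metal salts in water were tested at 0.01, 1 and 5 mM final against purified firefly, NanoLuc or Renilla luciferase, with a 10 min room-temperature pre-incubation and a luminescence read 10 min after substrate addition. Each value of residual signal is a well's luminescence as a percentage of the plate's mean vehicle-only signal.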

[2] = test system: NanoLuc luciferase (NLuc); assay: as above
In short: as §1

[3] = metal salt concentration 0.01 mM, HEPES conditions (100 mM HEPES, 0.05% BSA, 0.3 M sodium ascorbate, pH 7.5)
[4] = metal salt concentration 0.01 mM, screening conditions (50 mM Tris-HCl, […] KH2PO4, […] NaCl, 0.25 mM EDTA, 0.1% BSA, 0.3 M sodium ascorbate, pH 7.4)
[5] = metal salt concentration 1 mM, HEPES conditions (100 mM HEPES, 0.05% BSA, 0.3 M sodium ascorbate, pH 7.5)
[6] = metal salt concentration 1 mM, screening conditions (50 mM Tris-HCl, […] KH2PO4, […] NaCl, 0.25 mM EDTA, 0.1% BSA, 0.3 M sodium ascorbate, pH 7.4)
[7] = metal salt concentration 5 mM, HEPES conditions (100 mM HEPES, 0.05% BSA, 0.3 M sodium ascorbate, pH 7.5)
[8] = metal salt concentration 5 mM, screening conditions (50 mM Tris-HCl, […] KH2PO4, […] NaCl, 0.25 mM EDTA, 0.1% BSA, 0.3 M sodium ascorbate, pH 7.4)
[9] = metal salt concentration 0.01 mM, HEPES conditions (100 mM HEPES, 0.1% BSA, pH 7.5)
[10] = metal salt concentration 0.01 mM, screening conditions (PBS, 0.1% BSA, pH 7.4)
[11] = metal salt concentration 1 mM, HEPES conditions (100 mM HEPES, 0.1% BSA, pH 7.5)
[12] = metal salt concentration 1 mM, screening conditions (PBS, 0.1% BSA, pH 7.4)
[13] = metal salt concentration 5 mM, HEPES conditions (100 mM HEPES, 0.1% BSA, pH 7.5)
[14] = metal salt concentration 5 mM, screening conditions (PBS, 0.1% BSA, pH 7.4)

| SMILES | residual bioluminescent signal [1, 3] [%] | residual bioluminescent signal [1, 4] [%] | residual bioluminescent signal [1, 5] [%] | residual bioluminescent signal [1, 6] [%] | residual bioluminescent signal [1, 7] [%] | residual bioluminescent signal [1, 8] [%] | residual bioluminescent signal [2, 9] [%] | residual bioluminescent signal [2, 10] [%] | residual bioluminescent signal [2, 11] [%] | residual bioluminescent signal [2, 12] [%] | residual bioluminescent signal [2, 13] [%] | residual bioluminescent signal [2, 14] [%] |
| --- | --- | --- | --- | --- | --- | --- | --- | --- | --- | --- | --- | --- |
| O=S(=O)([O-])[O-].[Fe+2] [iron(II) sulfate] | 83.1 ± 2.5 | 99.5 ± 4 | 2.25 ± 0.97 | 13.5 ± 2.4 | 0.704 ± 0.68 | 0.762 ± 0.34 | – | – | – | – | – | – |
| [Cl][Fe]([Cl])[Cl] [iron(III) chloride] | 91.5 ± 7.9 | 94.1 ± 10 | 2.32 ± 0.56 | 39.9 ± 12 | 0.985 ± 0.12 | 0.807 | – | – | – | – | – | – |
| O=C([O-])[O-].[K+].[K+] [potassium carbonate] | 90.4 ± 4.2 | 88.9 ± 2.2 | 93.2 ± 9.6 | 92.2 ± 5.6 | 96.4 ± 7 | 76.8 ± 4.4 | – | – | – | – | – | – |
| [Cl][Pt-2]([Cl])([Cl])[Cl].[K+].[K+] [potassium tetrachloroplatinate(II)] | 93.6 ± 1.9 | 96.1 ± 1.4 | 16.3 ± 9.4 | 8.11 ± 2.9 | 3.38 ± 2.1 | 1.17 ± 0.82 | 91.45 ± 0.79 | 99.8 ± 2.3 | 8.06 ± 0.51 | 7.81 ± 1.1 | 7.52 ± 0.31 | 5.07 ± 0.66 |
| [Cl][Fe][Cl] [iron(II) chloride] | 62.9 ± 8.6 | 85.9 ± 6.2 | 1.9 ± 1.7 | 3.45 ± 1.9 | 0.774 ± 0.53 | 0.404 ± 0.27 | – | – | – | – | – | – |
| O=C([O-])[O-].[Cs+].[Cs+] [caesium carbonate] | 91.5 ± 6.8 | 94.9 ± 6.5 | 100 ± 11 | 93 ± 4.2 | 87.4 ± 1.1 | 87.8 ± 5.2 | – | – | – | – | – | – |
| O=S(=O)([O-])[O-].[Mn+2] [manganese(II) sulfate] | 112 ± 9.2 | 103 ± 12 | 101 ± 3.7 | 102 ± 5.1 | 71.9 ± 9.5 | 108.6 ± 0.66 | – | – | – | – | – | – |
| O.O.O.O.O.O.O.O=S(=O)([O-])[O-].[Mg+2] [magnesium sulfate] | 85.7 ± 4.6 | 88.5 ± 5.2 | 99.3 ± 11 | 93.1 ± 12 | 97.7 ± 5.9 | 109 ± 27 | 91 ± 1.1 | 97.44 ± 0.7 | 99 ± 1.7 | 95.09 ± 0.87 | 107 ± 3.1 | 95.5 ± 2.1 |
| CC#N.CC#N.CC#N.CC#N.F[B-](F)(F)F.[Cu+] [tetrakis(acetonitrile)copper(I) tetrafluoroborate] | 98.7 ± 11 | 103 ± 2.8 | 0.774 ± 0.32 | 0.538 ± 0.36 | 1.06 ± 0.76 | 0.628 ± 0.43 | 92.6 ± 2.9 | 90 ± 3 | 0.251 ± 0.095 | 0.838 ± 0.074 | 0.149 ± 0.095 | 0.354 ± 0.31 |
| O.O.O.O.O.O.O.O.O.O.O=S(=O)([O-])[O-].[Na+].[Na+] [sodium sulfate] | 112 ± 4.9 | 111 ± 1.9 | 75.1 ± 66 | 108 ± 9.8 | 118 ± 11 | 109 ± 13 | – | – | – | – | – | – |
| [Cl-].[Na+] [sodium chloride] | 97.4 ± 13 | 91.3 ± 5.2 | 104 ± 18 | 88.6 ± 1.3 | 111 ± 5 | 94.4 ± 11 | 95.5 ± 3.6 | 99.4 ± 2.9 | 99.8 ± 3.9 | 102 ± 4.1 | 98.5 ± 2.6 | 99.4 ± 4.3 |
